IL-1B inflam inh: inhibitors of inflammasome signaling (IL-1 beta secretion); activity change, % at 57.5 µM; THP-1 LPS/ATP IL-1B secretion, AlphaLISA, 16 h; active compounds read low; hit rate 4.7% among 360,000; in the data active = activity change below about -50%; inconclusive = mostly about -30% to -49%
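Secreted IL-1B measured by AlphaLISA bead assay after 16 h compound exposure of THP-1 cells; compounds (final up to 57.5 uM) added 1 h before LPS (250 ng/mL) and ATP (1.25 mM) stimulation; lower signal means less secretion.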
HT1080 IDH1KD tx: HT-1080 IDH1 knockdown cell toxicity (counter line); HT-1080 IDH1 knockdown viability, ATP luminescence, 48 h; Potency, µM (top dose mostly 46.1 µM), for the others: at the highest dose activity, negative = toxicity, hits mostly cytotoxic; hit rate 2% among 360,000; AID 686971;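 also: potency is read from the fitted curve at half-maximal effect; 0% = DMSO wells and -100% = cell-free medium wells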
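Cytotoxicity counter-line: IDH1KD HT-1080, 48 h, CellTiter-Glo. Curves classed by r2, magnitude and activity.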
KB-V1 MDR tox: kills drug-selected multidrug resistant KB-V1 cells. Potency, µM (top dose mostly 46.1 µM), usual class: cytotoxic. hit rate 3.4% among 400,000. AID 1347076. KB-V1 MDR cells viability, CellTiter-Glo, 72 h; also: potency is read from the fitted curve at half-maximal effect; nearly all actives have a fitted effect of over 60% in size
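KB-V1 MDR subline cells in DMEM (phenol-red free, 10% FBS) exposed to compounds in qHTS concentration series for 72 h at 37 degrees C. Viability read by CellTiter-Glo luminescence; concentration-effect curves fitted after normalization and correction.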
HT1080NT lethal: kills 2HG-producing HT-1080-NT fibrosarcoma cells. HT-1080-NT fibrosarcoma viability, CellTiter-Glo ATP luminescence, 48 h. hit rate 1.6% among 360,000. Potency, µM (top dose mostly 46.1 µM), without a hit: top-dose activity, negative = less viability, most hits filed as cytotoxic;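 also: NT is the 2HG producing partner of a matched IDH1 knockdown line; potency is read from the fitted curve at half-maximal effect; 0% = DMSO-treated cells and -100% = media-only wells without cells; nearly all actives have a fitted effect of over 55% in size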
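HT-1080-NT; 750 cells/well; 5% FBS RPMI; 48 h compound, 37 degrees C; CellTiter-Glo luminescence; curve fitting and curve-class assignment.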
KB-3-1 cytotox: kills parental KB-3-1 adenocarcinoma cells; KB-3-1 viability, CellTiter-Glo ATP luminescence, 72 h; Potency, µM (doses to about 46.1 µM), hits mostly cytotoxic; hit rate 1.4% among 400,000; also: potency is read from the fitted curve at half-maximal effect; nearly all actives have a fitted effect of over 60% in size
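Here the drug-naive KB-3-1 line serves as comparator for MDR sub-line selectivity; cells received compound titrations, 72 h at 37 °C, then CellTiter-Glo readout.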
Active calls of the source: *; i = inactive; ? = inconclusive; nt = not tested or not shown; [ ] = another dose, or the depositor's remark. Compounds with a hit are over-represented: about 8.8% of the library has one in this group of screens. Unless noted, calls follow the shape of the dose curve; as a rule, active = well fitted curve in the direction sought with a large enough effect; inconclusive = small, poorly fitted or top-dose-only effect, or another doubt; inactive = no such curve, though single readings can be large; an effect the other way counts as inactive or inconclusive. Unless noted, % is scaled to controls: 0 for no effect and ±100 for the full control effect.

SMILES | IL-1B inflam inh | HT1080 IDH1KD tx | KB-V1 MDR tox | HT1080NT lethal | KB-3-1 cytotox
CCCCOC(=O)c1ccc(NC(=O)/C(C#N)=C/c2ccc(-c3ccccc3)o2)cc1 | nt | nt | i | nt | i
Cc1cc(NC(=O)CC(C)(C)C)nc2c1c(=O)oc1ccccc12 | 39 | 16% | i | -8% | i
COc1cccc(Nc2ncnc3ccc(Br)cc23)c1 | 14 | -13% | i | -1% | i
Cc1csc2nc(COc3cccc(NC(=O)c4ccccc4F)c3)cc(=O)n12 | nt | nt | i | nt | i
NC1=NC(c2ccc(Cl)cc2)C(C(=O)c2ccccc2)N1 (stereo unspecified) | 100 | 15µM* | i | 18µM* | ?
CCCCCCCCCCCCCCCC(=O)OC(CC(=O)O)C[N+](C)(C)C (stereo unspecified) | 0 | ? | i | 9.2µM* | 3.7µM*
Cn1c(=O)c(C(=O)CN2CCCCCC2)c(N)n(Cc2ccccc2)c1=O | 12 | 0% | i | -10% | i
Oc1ccc(C[C@@H](CN2CCCC2CN2C(=S)NC[C@@H]2Cc2ccccc2)N2C[C@H](Cc3ccccc3)N(CC3CCCCC3)C2=S)cc1 (stereo partly specified) | -8 | 8% | ? | 1% | i
CCN(CC)c1ccc(NC(=O)c2ccc(S(=O)(=O)N3CCOCC3)cc2)cc1 | -51* | 2% | i | -1% | i
C=CCNC(=S)NCC1COc2ccccc2O1 (stereo unspecified) | 2 | 4% | i | 2% | i
c1ccc(-c2cc(-c3ccccc3)n3ncnc3n2)cc1 | -11 | -2% | i | 1% | i
N#Cc1nc(COc2ccccc2)oc1N1CCC(Cc2ccccc2)CC1 | -55* | 0% | i | -4% | i
CCCN1C=CC(=C2C(=O)c3ccccc3C2=O)C=C1 | ? | 11µM* | 2.9µM* | 5.6µM* | ?
COC(=O)[C@@]12C[C@@H](CC(=O)NCc3ccccc3)C(=O)N(Cc3cccc4ccccc34)C1=CCC(C)(C)C2 | -83* | ? | ? | ? | i
CCCNCc1cc(Br)ccc1OCC(=O)NCCc1ccccc1 | -52* | -77% | ? | -64% | ?
CCOc1ccc(NC(=O)c2cc3ccccc3cc2O)cc1 | -18 | 2% | i | 6% | i
Cc1cc(C)cc(NC(=O)c2cccc(C(=O)Nc3cc(C)cc(C)c3)c2)c1 | nt | nt | i | nt | i
O=C(CCl)N(O)c1ccc(C=Cc2ccccc2)cc1 | -77* | -21% | i | -3% | i
CN1/C(=C\C(=O)COc2ccc3c(c2)OCO3)C(C)(C)c2ccccc21 | -78* | -28% | ? | -22% | ?
COc1ccc(OC)c(NC(=O)CSc2nnc(Cc3cccn3C)n2CCc2ccccc2)c1 | -11 | -11% | 7.3µM* | -8% | i
CC(C)(C)c1ccc(OCCNCc2ccccc2)cc1 | -93* | 16µM* | ? | ? | i
CCc1nc2c(OCC3COc4ccccc4O3)cccn2c1N(C)C(=O)c1cccs1 (stereo unspecified) | -14 | 15% | i | -13% | i
COc1ccc(C(CNC(=O)COc2c(C)cc(C)cc2C)N2CCOCC2)cc1 (stereo unspecified) | -16 | 19% | i | 0% | i
CC(=O)n1cc([C@H]2C=C(C(=O)NCc3ccccc3)O[C@@H](OCc3ccc(CO)cc3)C2)c2ccccc21 | -53* | -19% | i | -27% | i
O=C(NCCc1ccc(Cl)cc1)c1ccc2c(c1)nc1n2CCOC1 | nt | nt | i | nt | i
SMILES | IL-1B inflam inh | HT1080 IDH1KD tx | KB-V1 MDR tox | HT1080NT lethal | KB-3-1 cytotox
Cc1ccc(C(=O)NCC(=O)NCCSc2ccc(Br)cc2)cc1 | -4 | -14% | ? | -2% | i
Cc1cc(NC(=O)CSc2nnc(COc3cccc(C)c3C)n2Cc2ccco2)no1 | -20 | -4% | i | 10% | i
COc1cc(OC)c(OC)cc1/C=N/N(C)c1ccccc1 | -62* | -20% | i | -19% | i
O=C(c1ccco1)N1CCN(C(=O)c2ccco2)CC1 | -6 | 2% | i | 23% | i
COc1cc(NC(=O)c2ccc(-c3cn[nH]c3)c3ccoc23)cc(OC)c1OC | -74* | 3% | i | -1% | i
CN(C)c1ccc(-c2ccnc3c2CC(C)(C(=O)NCCC(F)(F)F)O3)cc1 (stereo unspecified) | -17 | -13% | ? | -23% | ?
CCCCC1CCC(C(=O)N(C)CC(=O)Nc2cccc(OC)c2)CC1 (stereo unspecified) | 24 | -3% | ? | 0% | i
NC(=O)NC(CC(=O)NCc1ccc2c(c1)OCO2)c1ccccc1Cl (stereo unspecified) | 12 | 2% | i | -12% | i
COc1ccc(NC(=O)C2Cc3c(-c4cccc(F)c4)ccnc3O2)cc1 (stereo unspecified) | -10 | ? | ? | -7% | ?
O=C(NC(c1ccccc1)c1ccsc1)C1CCN(Cc2ccccc2)CC1 (stereo unspecified) | 49 | 7% | i | -5% | i
COc1ccc(N2CCN(C(=O)c3csc4ccccc34)CC2)cc1 | -6 | 12% | 21µM* | 9% | i
Cc1cc(O)c(NC(=O)c2cc([N+](=O)[O-])ccc2Cl)cc1C | -84* | ? | i | ? | ?
CC(Sc1nnc(C2CC2)n1-c1ccccc1)C(=O)N1CCCC1 (stereo unspecified) | 11 | 12% | i | 2% | i
COc1ccc(CCn2c(=N)c(C(=O)NC3CCCCC3)cc3c(=O)n4ccccc4nc32)cc1 | -13 | 6% | ? | -1% | ?
OCC1(CCCc2ccccc2)CCN(C2CCC2)CC1 | -54* | -13% | i | -7% | i
CC1C(=O)N2CCCc3cc(NC(=O)C(=O)NCCc4ccc(F)cc4)cc1c32 (stereo unspecified) | 13 | 21µM* | i | 18µM* | i
CCN(CC)S(=O)(=O)c1ccc(OC)c(NC(=S)Nc2ccc(C)c(C)c2)c1 | -27 | -5% | 18µM* | 6% | i
CC(=O)c1sc(NC(=O)c2ccc(F)c(S(=O)(=O)N3CCOCC3)c2)nc1C | -3 | 2% | i | 1% | i
Cc1cc(C(=O)CCl)c(C)n1-c1c(C)n(C)n(-c2ccccc2)c1=O | -99* | ? | ? | 23µM* | ?
COc1ccc(-n2c(Cc3ccccc3)nnc2SCc2nc(-c3cccs3)no2)cc1 | nt | nt | i | nt | i
Cc1ccc(NC(=O)CCc2ccccc2)cc1C | -12 | 1% | i | 5% | i
Cc1ccc(S(=O)(=O)CCNC(=O)Cc2ccccc2)cc1 | 25 | -12% | i | -10% | i
Cn1nc(-c2ccccc2)cc1NC(=O)Nc1ccc(C(C)(C)C)cc1 | -54* | -18% | i | -2% | i
COC(=O)c1cc2occc2n1CC(=O)Nc1cc(OC)cc(OC)c1 | -52* | 0% | i | -7% | i
COc1ccc(C(=O)/C=C/c2ccccc2)c(OC)c1 | -111* | ? | i | -25% | ?

Screening data deposited in PubChem BioAssay by National Center for Advancing Translational Sciences (NCATS).
